Rows were chosen to be rich in hits. Some 11% of all compounds tested hit in one or more screens of this group.
Sfp inh – blocks B. subtilis Sfp PPTase activity. Q9F4F7. Biochemical Sfp PPTase activity, qHTS. 310,000 tested, 3.5% active. Potency, µM, most hits filed as inhibitors;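 also: the enzyme is Sfp with the accession as filed and its product quenches rhodamine fluorescence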
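Reaction rates are the 30-min fluorescence difference (ex 525, em 598 nm) in wells containing 15 nM Sfp, 5 uM rhodamine-CoA and 12.5 uM BHQ-2-YbbR at pH 7.6 with 10 mM MgCl2.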
Tau fibril FP – inhibitors of human tau fibril formation; AID 1468; 280,000 tested, 0.39% active; P10636; Potency, µM (top dose mostly 57.7 µM), usual class: inhibitors; K18 P301L tau heparin fibrillization, Alexa594 FP, 6 h; also: nearly all actives have a fitted effect of over 55% in size
Target sequence (P10636 561-689 P618L limits assumed): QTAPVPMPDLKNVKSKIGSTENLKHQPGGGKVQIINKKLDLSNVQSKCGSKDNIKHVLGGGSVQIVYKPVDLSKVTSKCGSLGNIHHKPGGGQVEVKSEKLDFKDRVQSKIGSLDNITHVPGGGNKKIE
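Recombinant K18 P301L […], labeled with Alexa 594 at 0.24 uM over 15 uM unlabeled; heparin inducer 20 uM final; 37 C, 6 hr; FP endpoint.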
Tau fibril ThT – tau fibrillization inhibition (ThT binding); P10636; recombinant tau K18 P301L, heparin-induced fibrillization, ThT fluorescence; Potency, µM (highest dose often 57.4 µM), most hits filed as inhibitors; 270,000 tested, 2.1% active; AID 1460; also: nearly all actives have a fitted effect of over 55% in size
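K18 P301L tau (15 uM + 0.24 uM Alexa 594-tagged), heparin 20 uM, NaOAc pH 7, 6 h 37 C; ThT 30 uM, 1 h RT, ex 450/em 510 nm.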
G9a block – blocks human histone lysine methyltransferase G9a; Q96KQ7; G9a H3K9 monomethylation, AlphaScreen, 2 h; Potency, µM (titrated, usually from 102 µM), usual class: inhibitors; 350,000 tested, 8.8% active; also: nearly all actives have a fitted effect of over 75% in size
Target sequence (Q96KQ7 913-1193 limits assumed): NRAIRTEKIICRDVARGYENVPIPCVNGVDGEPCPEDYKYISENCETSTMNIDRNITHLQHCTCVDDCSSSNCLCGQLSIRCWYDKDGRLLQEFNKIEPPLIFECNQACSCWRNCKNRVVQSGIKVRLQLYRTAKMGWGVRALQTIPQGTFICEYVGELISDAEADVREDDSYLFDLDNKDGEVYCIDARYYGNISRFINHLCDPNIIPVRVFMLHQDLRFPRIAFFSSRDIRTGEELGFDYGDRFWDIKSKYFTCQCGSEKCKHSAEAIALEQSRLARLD
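AlphaScreen read-out: biotin-H3K9 peptide (500 nM) methylation by 20 nM enzyme with 20 uM SAM, 2 h at room temperature after 15 min compound preincubation; anti-monomethyl H3K9 antibody plus donor/acceptor beads, 10 min dark.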
Tau fluor cs – counter-screen for tau fibril formation inhibitors. tau K18 P301L Alexa594 fluorescence, heparin fibrillization. Potency, µM (doses to about 57.7 µM). 280,000 tested, 0.93% active; also: nearly all actives have a fitted effect of over 55% in size
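Human tau K18 P301L (15 uM unlabeled, 0.24 uM Alexa 594-labeled) in 100 mM sodium acetate pH 7 with 20 uM heparin, 6 hr at 37 C. ThT 30 uM added, 1 hr ambient; Alexa 594 FP and total fluorescence read at 555/632 nm.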
Coupling enz – counter-screen for Giardia aldolase inhibitors: coupling enzyme system; coupling enzyme system counterscreen, AmpLite Red fluorescence; activity change, negative = inhibition, % at 58.2 µM, hits read low; 290,000 tested, 0.67% active; AID 2472; in the data active = activity change below about -30%
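Counterscreen of the coupled detection system alone, without aldolase: glyceraldehyde-3-phosphate coupling enzymes plus AmpLite Red readout. Compounds at 57.5 uM final, 10 min RT preincubation, 20 min RT reaction, fluorescence 525/598 nm.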
Hits are given with their value; [ ] = remark or other dose. Unless noted, calls follow the shape of the dose curve; as a rule, active = well fitted curve in the direction sought with a large enough effect; inconclusive = small, poorly fitted or top-dose-only effect, or another doubt; inactive = no such curve, though single readings can be large; an effect the other way counts as inactive or inconclusive.

What do the screens show for `COc1ccc(-c2n[nH]c(=S)n2Cc2ccccc2)cc1OC`?
Sfp inh: inactive; Coupling enz: inactive

How did O=C(CN1C(=O)/C(=C\c2ccco2)SC1=S)Nc1ccc(O)cc1C(=O)O do in these assays?
Sfp inh: 56µM; G9a block: inactive[0.0925 µM]

What do the screens show for `S=c1[nH]nc(COc2ccccc2)n1/N=C/c1cccs1`?
Sfp inh: 79.4µM; Tau fibril FP: inactive; Tau fibril ThT: inactive; G9a block: 1.41µM; Tau fluor cs: inactive; Coupling enz: inactive

Results for O=C(Cc1ccccc1)NNC(=S)NC(=O)c1cccnc1 ?
Sfp inh: inconclusive; Tau fibril FP: inactive; Tau fibril ThT: inactive; G9a block: 10µM; Tau fluor cs: inactive; Coupling enz: inactive

What do the screens show for `CCCCn1c2ccc(F)cc2c2nnc(SCCN3CCOCC3)nc21`?
Sfp inh: 56µM; G9a block: 40µM; Coupling enz: inactive

What do the screens show for `CC(C)CCNC(=O)Nc1ccc2c(c1)N(C)C(=O)c1ccccc1S2`?
Tau fibril FP: inactive; Tau fibril ThT: inconclusive; G9a block: inactive; Tau fluor cs: inactive

Results for CC1=NN2C(=N)/C(=C\c3ccc(SCc4ccccc4)o3)C(=O)N=C2S1 ?
Sfp inh: inactive; Tau fibril FP: inactive; Tau fibril ThT: inconclusive; G9a block: inactive[12.7 µM]; Tau fluor cs: inactive; Coupling enz: inactive

What do the screens show for `COc1ccc(CNC(=O)c2cncc(Br)c2)cc1`?
Sfp inh: inactive; G9a block: inactive; Coupling enz: inactive

How did C[C@@](N)(Cc1ccc(O)c(O)c1)C(=O)O do in these assays?
Sfp inh: inconclusive; Tau fibril FP: inconclusive; Tau fibril ThT: 4.5µM; G9a block: inactive[21.5 µM]; Tau fluor cs: inconclusive; Coupling enz: inactive

Results for Cc1ccc(-n2c(Cc3ccccc3)n[nH]c2=S)cc1 ?
Sfp inh: inactive; Tau fibril FP: inactive; Tau fibril ThT: inactive; G9a block: 2.24µM; Tau fluor cs: inactive; Coupling enz: inactive

Results for CCN1C(=O)C(=Cc2cccc(OC)c2Oc2ccc([N+](=O)[O-])cc2[N+](=O)[O-])SC1=S ?
Sfp inh: inconclusive; G9a block: 45µM; Coupling enz: inactive

What do the screens show for `CC(C)c1ccc2[nH]c(O)c(N=NC(=S)NCCc3ccccc3)c2c1`?
Sfp inh: inactive; Tau fibril FP: inactive; Tau fibril ThT: inconclusive; G9a block: inactive; Tau fluor cs: inconclusive; Coupling enz: inactive

What do the screens show for `Cc1nc2sc3c(c2c(=O)n1NC(=O)CCBr)CCCC3`?
Sfp inh: inactive; Tau fibril FP: inactive; Tau fibril ThT: inactive; G9a block: 50µM; Tau fluor cs: inactive; Coupling enz: inactive

What do the screens show for `COc1ccc(Cl)cc1NC(=O)CSc1nc(NS(=O)(=O)c2ccccc2)cc(=O)[nH]1`?
Sfp inh: inactive; G9a block: 71µM; Coupling enz: inactive

How did C[n+]1c(/C=C/c2ccc3c(c2)OCO3)ccc2ccccc21 do in these assays?
Sfp inh: inactive; Tau fibril FP: inactive; Tau fibril ThT: inconclusive; G9a block: inconclusive; Tau fluor cs: inactive; Coupling enz: inactive

Results for O=C(NCc1ccccc1)c1ccc(Cn2c(=O)c3cccn3c3cccnc32)cc1 ?
Tau fibril FP: inactive; Tau fibril ThT: inactive; G9a block: inactive; Tau fluor cs: inactive

What do the screens show for `CCc1ccc(NC(=O)CN2C(=O)CSc3ccc(S(=O)(=O)N(C)C)cc32)cc1`?
Tau fibril FP: inactive; Tau fibril ThT: inactive; G9a block: inactive; Tau fluor cs: inactive

How did O=C(c1ccc(Cl)cc1)N1CCCCC1CCN1CCOCC1 (centres undefined) do in these assays?
Tau fibril FP: inactive; Tau fibril ThT: inactive; G9a block: inactive; Tau fluor cs: inactive

How did O=c1cc(CSc2ccccc2)[nH]c2ccc(F)cc12 do in these assays?
Tau fibril FP: inactive; Tau fibril ThT: inactive; G9a block: inactive; Tau fluor cs: inactive

Results for O=C1CC(c2cccs2)Cc2nc(NC(=O)C3CC3)ncc21 (centres undefined) ?
Sfp inh: inactive; Tau fibril FP: inactive; Tau fibril ThT: inactive; G9a block: inactive; Tau fluor cs: inactive; Coupling enz: inactive

Results for COc1ccc(-c2cc(C3CCN(c4ccc(C(C)=O)cc4[N+](=O)[O-])CC3)[nH]n2)cc1 ?
Sfp inh: inactive; Tau fibril FP: inactive; Tau fibril ThT: 3.55µM; G9a block: inactive[0.0925 µM]; Tau fluor cs: inconclusive; Coupling enz: inactive

What do the screens show for `CN(C)c1ccc(C(=S)N2CCN(S(=O)(=O)c3ccccc3)CC2)cc1`?
Sfp inh: inactive; G9a block: 13µM; Coupling enz: inactive

What do the screens show for `N#CC1=C(N)C2=CCCC[C@H]2[C@H](c2ccccc2)C1(C#N)C#N`?
Sfp inh: inactive; Tau fibril FP: inconclusive; Tau fibril ThT: inconclusive; G9a block: inconclusive; Tau fluor cs: inactive; Coupling enz: inactive

What do the screens show for `COc1ccc(/C(O)=C2/C(=O)C(=O)N(CCN(C)C)C2c2ccccc2)cc1Cl` (centres undefined)?
Sfp inh: inactive; Tau fibril FP: inactive; Tau fibril ThT: inactive; G9a block: inactive[12.7 µM]; Tau fluor cs: inactive; Coupling enz: inactive

How did Cc1c(C2=CCN(S(=O)(=O)c3ccc(CC(C)C)cc3)CC2)c2ccccc2n1CC(=O)N1CCCC1 do in these assays?
Tau fibril FP: inactive; Tau fibril ThT: inactive; G9a block: inconclusive; Tau fluor cs: inactive

How did CN1CCN(C2=C(NS(=O)(=O)c3ccccc3)C(=O)c3ccccc3C2=O)CC1 do in these assays?
Sfp inh: inactive; G9a block: 28µM; Coupling enz: -46

What do the screens show for `O=C(Nc1ccccc1C(=O)O)c1cccc(C(=O)Nc2ccccc2C(=O)O)c1`?
Sfp inh: inactive; G9a block: inconclusive; Coupling enz: inactive

What do the screens show for `CCN(CC)c1nc(C)c2c(c1C#N)CC(C)(C)OC2`?
Sfp inh: inactive; Tau fibril FP: inactive; Tau fibril ThT: inactive; G9a block: inactive; Tau fluor cs: inactive; Coupling enz: inactive

What do the screens show for `CC1C(=O)C(C)(C)C(=O)OC1c1ccccc1` (centres undefined)?
Sfp inh: inactive; Tau fibril FP: inactive; Tau fibril ThT: inactive; G9a block: inactive; Tau fluor cs: inactive; Coupling enz: inactive

How did CCCCNS(=O)(=O)c1ccc2nc(NC(=O)c3cccnc3)sc2c1 do in these assays?
Tau fibril FP: inactive; Tau fibril ThT: inactive; G9a block: inactive; Tau fluor cs: inactive

What do the screens show for `CCn1nc(C)c(NC(=O)c2ccc(Cl)cc2)c1C`?
Sfp inh: inconclusive; Tau fibril FP: inactive; Tau fibril ThT: inactive; G9a block: 3.55µM; Tau fluor cs: inactive; Coupling enz: inactive
